Compounds without any hit were thinned out: in the full panel of roughly 83,000, 20% have a hit.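 A percent growth of 40 corresponds to 60% growth inhibition; 0 means no net growth; -100 means all cells died. Active threshold: below 10.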 A number with no mark means an inactive call. Active and inactive are the calls of the source.

These results are taken from PubChem BioAssay (NCI).

Some test systems named below: SR leukemia; RPMI-8226 leukemia; OVCAR-8 ovarian; OVCAR-5 ovarian; OVCAR-4 ovarian; SK-OV-3 ovarian; IGROV1 ovarian; OVCAR-3 ovarian; HS 578T breast; NCI/ADR-RES ovarian; T-47D breast; BT-549 breast; MDA-MB-435 melanoma; SW-620 colon; MCF7 breast; HCT-116 colon; HCC-2998 colon; KM12 colon.
What all share (assay): NCI-60 one-dose screen, 48 h (100 = growth as untreated, 0 = no growth, -100 = all killed)
Holding throughout (settings): 10 µM unless noted

Turning to `CCCn1cnc2c(c1=N)C(c1ccc(OC)cc1)c1sc3c(C)cccc3c1O2` (configuration not stated), the growth was 27% with SR leukemia; -3.63% (active) in the assay on RPMI-8226 leukemia; 23.9% in the assay with OVCAR-8 ovarian; 32.4% with OVCAR-5 ovarian; 75.3% in the assay with OVCAR-4 ovarian; 49% in the assay with SK-OV-3 ovarian. For the same compound, the growth is 18.4% in the assay with IGROV1 ovarian; 7.94% (active) in the assay on OVCAR-3 ovarian; 10.5% in the assay on HS 578T breast; 7.35% (active) with NCI/ADR-RES ovarian; 40.6% in the assay on T-47D breast; 12.2% in the assay with BT-549 breast. Besides, the growth in the assay with MDA-MB-435 melanoma is -33.4% (active); with SW-620 colon, 25.7%; with MCF7 breast, 20.4%; in the assay with HCT-116 colon it was 6.27% (active); in the assay on HCC-2998 colon, 15%; in the assay on KM12 colon, 11.7%.

Regarding `CS(=O)(=O)Nc1cc(-c2ccc3ncc(C#N)c(Nc4cccc(Cl)c4F)c3c2)cnc1Cl`, the growth was 1.4% (active) in the assay on SR leukemia; -36.9% (active) in the assay with RPMI-8226 leukemia; 10.6% in the assay with OVCAR-8 ovarian; 21.2% in the assay with OVCAR-5 ovarian; 19.1% in the assay on OVCAR-4 ovarian; -18.2% (active) in the assay with SK-OV-3 ovarian. The growth in the assay with IGROV1 ovarian is -43.8% (active); in the assay on OVCAR-3 ovarian it was -12.8% (active); in the assay on HS 578T breast, -26.6% (active); in the assay with NCI/ADR-RES ovarian, 33.7%; with T-47D breast, -8.48% (active); with BT-549 breast it was -4.23% (active). Also, the growth in the assay on MDA-MB-435 melanoma is 3.99% (active); in the assay with SW-620 colon, 4.99% (active); with MCF7 breast, 3.98% (active); with HCT-116 colon, -14.8% (active); with HCC-2998 colon, -22.1% (active); in the assay with KM12 colon, 3.37% (active).

`COc1ccc2c(c1)c(CC(=O)[Se]CC#N)c(C)n2C(=O)c1ccc(Cl)cc1`: the growth with SR leukemia is 3.49% (active); in the assay with RPMI-8226 leukemia it was 20.5%; in the assay on OVCAR-8 ovarian, 6.34% (active); in the assay with OVCAR-5 ovarian it was -13.6% (active); in the assay with OVCAR-4 ovarian it was 27.7%; in the assay on SK-OV-3 ovarian, 34%. For the same compound, the growth with IGROV1 ovarian was -14.3% (active); with OVCAR-3 ovarian, 13.9%; in the assay on HS 578T breast, 28.3%; in the assay on NCI/ADR-RES ovarian it was -13.8% (active); with T-47D breast, 22.4%; in the assay with BT-549 breast it was 75.9%. The growth with MDA-MB-435 melanoma is 26.5%; in the assay with SW-620 colon, -32.7% (active); in the assay on MCF7 breast, 17.3%; in the assay with HCT-116 colon it was -46.7% (active); in the assay with HCC-2998 colon, -4.68% (active); with KM12 colon, -5.24% (active).

For `Cc1ccc(-c2cc3nc(C(Cl)Cl)nc(-c4cccs4)n3n2)cc1`, the growth in the assay on SR leukemia was 108%; in the assay with RPMI-8226 leukemia, 51.9%; in the assay with OVCAR-8 ovarian, 77.5%; in the assay with OVCAR-5 ovarian, 72.4%; with OVCAR-4 ovarian, 71%; with SK-OV-3 ovarian it was 86.4%. Besides, the growth in the assay on IGROV1 ovarian was 61.7%; in the assay on OVCAR-3 ovarian, 20.3%; in the assay on HS 578T breast, 91%; in the assay with NCI/ADR-RES ovarian, 58.3%; in the assay on T-47D breast, 87.8%; in the assay on BT-549 breast, 97.8%. In addition, the growth with MDA-MB-435 melanoma is 77.6%; in the assay on SW-620 colon it was 52.5%; in the assay on MCF7 breast, 59.8%; in the assay on HCT-116 colon, 63.5%; with HCC-2998 colon it was 54.1%; in the assay with KM12 colon, 27.1%.

`N#Cc1c(NC(=O)c2cccc(C(F)(F)F)c2F)sc2c1CCC(=O)C2`: the growth in the assay on SR leukemia is 0.648% (active); with RPMI-8226 leukemia it was -24.6% (active); in the assay with OVCAR-8 ovarian it was 11.7%; with OVCAR-5 ovarian, -6.14% (active); in the assay with OVCAR-4 ovarian, -36.3% (active); with SK-OV-3 ovarian, 5.3% (active). The growth in the assay on IGROV1 ovarian was -0.691% (active); with OVCAR-3 ovarian, -40.5% (active); in the assay on HS 578T breast it was -17% (active); in the assay with NCI/ADR-RES ovarian it was -3.6% (active); in the assay with T-47D breast it was -3.25% (active); with BT-549 breast, -22.7% (active). The growth with MDA-MB-435 melanoma was -30.5% (active); with SW-620 colon, 0.65% (active); in the assay on MCF7 breast, 2.17% (active); in the assay on HCT-116 colon, -50.9% (active); in the assay with HCC-2998 colon, -29.6% (active); with KM12 colon, -42.7% (active).

Turning to `Cc1cccc2c3c(sc12)C(c1ccc(Cl)cc1)c1c(nc(CC(=O)Nc2ccccc2)[nH]c1=O)O3` (configuration not stated), the growth in the assay with SR leukemia was 58.1%; in the assay on RPMI-8226 leukemia, 73.9%; in the assay on OVCAR-8 ovarian it was 85.6%; with OVCAR-5 ovarian, 81.6%; in the assay with OVCAR-4 ovarian, 90.3%; with SK-OV-3 ovarian it was 73.3%. Further, the growth in the assay on IGROV1 ovarian was 21%; in the assay on OVCAR-3 ovarian it was 30.5%; in the assay on HS 578T breast, 60.1%; in the assay on NCI/ADR-RES ovarian, 26.7%; in the assay with T-47D breast it was 47.9%; in the assay with BT-549 breast, 77.1%. Further, the growth with MDA-MB-435 melanoma was 9.37% (active); with SW-620 colon, 40.9%; in the assay on MCF7 breast, 38.1%; in the assay on HCT-116 colon, 37.7%; in the assay on HCC-2998 colon it was 85.7%; in the assay on KM12 colon it was 37.7%.

On to `Nc1cc(-c2c[nH]c3ccc(Br)cc23)nc2cc(-c3c[nH]c4ccc(Br)cc34)nn12`, for which the growth is -1.79% (active) in the assay on SR leukemia; 15.9% in the assay on RPMI-8226 leukemia; 24.5% in the assay with OVCAR-8 ovarian; 7.96% (active) in the assay with OVCAR-5 ovarian; 40.8% in the assay on OVCAR-4 ovarian; 116% in the assay on SK-OV-3 ovarian. The growth with IGROV1 ovarian is 22.2%; in the assay on OVCAR-3 ovarian, 22.6%; with HS 578T breast, 54.4%; with NCI/ADR-RES ovarian it was 35.5%; with T-47D breast it was 39.3%; in the assay with BT-549 breast, 76.4%. The growth is -20.3% (active) in the assay on MDA-MB-435 melanoma; 5.89% (active) in the assay with SW-620 colon; 8.21% (active) with MCF7 breast; -72% (active) in the assay with HCT-116 colon; -3.56% (active) with HCC-2998 colon; -23.2% (active) with KM12 colon.

On to `CCc1cccc(NC(=O)CNc2cc(S(=O)(=O)N(C)C)cc(C)c2C)c1`, for which the growth is 83.8% with SR leukemia; 65.7% with RPMI-8226 leukemia; 97.7% with OVCAR-8 ovarian; 84.1% in the assay with OVCAR-5 ovarian; 56.3% in the assay on OVCAR-4 ovarian; 107% in the assay on SK-OV-3 ovarian. Moreover, the growth was 74% with IGROV1 ovarian; 112% in the assay with OVCAR-3 ovarian; 97.2% with HS 578T breast; 100% in the assay with NCI/ADR-RES ovarian; 88.8% with T-47D breast; 97.3% in the assay with BT-549 breast. In addition, the growth was 92.4% in the assay with MDA-MB-435 melanoma; 97.6% in the assay with SW-620 colon; 91.7% in the assay with MCF7 breast; 91.3% in the assay with HCT-116 colon; 123% in the assay on HCC-2998 colon; 98.9% in the assay on KM12 colon.

Turning to `COc1ccccc1-n1cc(C#N)c(N)c1C(=O)c1ccc(Br)cc1`, the growth with SR leukemia was 40.3%; in the assay on RPMI-8226 leukemia it was 92.4%; in the assay with OVCAR-8 ovarian, 90.7%; with OVCAR-5 ovarian, 94.4%; with OVCAR-4 ovarian, 96.8%; in the assay with SK-OV-3 ovarian, 88.7%. The growth in the assay on IGROV1 ovarian was 67.8%; with OVCAR-3 ovarian, 73.3%; in the assay with HS 578T breast it was 78.4%; with NCI/ADR-RES ovarian, 42.6%; in the assay on T-47D breast it was 60%; with BT-549 breast, 88.9%. Further, the growth was 3.09% (active) in the assay on MDA-MB-435 melanoma; 38.7% with SW-620 colon; 33.5% with MCF7 breast; 58.8% in the assay with HCT-116 colon; 71% with HCC-2998 colon; 39.3% with KM12 colon.
